Inhibition and activity data for ten molecules are collected here from PubChem BioAssay.

Active and inactive are the calls of the source. Unless noted, no rule for the calls is given here.

Assay [1] is described as follows: Brca1-Bard1 BiLC signal decrease – luminescence, single concentration, counter-screen for Mdm2/MdmX interaction inhibitor project, confirmation (AID 504668). The following applies: Brca1/Bard1 bimolecular luciferase complementation counterscreen, at 8 µM, stronger effect = higher value. For orientation: The purpose of a counterscreen is to sort out artefacts and off-target activity.

Assay [2] deals with PEG-3 (UniProt Q6IN02). In words: inhibition of PEG-3 promoter-driven reporter – cell-based, HeLa, luciferase, CREF/GAPDH counter-screen panel, dose response (AID 624167). The following applies: CREF/GAPDH counter-screens; HeLa PEG-Prom luciferase reporter, overnight, run 1, dose range 1, at 100 µM (top of the series) unless noted.
The target in assay [3] is PEG-3 (UniProt Q6IN02). Described as above. The following applies: CREF/GAPDH counter-screens; HeLa PEG-Prom luciferase reporter, overnight, run 2, dose range 1, at 100 µM (top of the series) unless noted.
Assay [4] deals with Rat fibroblasts (CREF). The description is as above. The following applies: CREF/GAPDH counter-screens; run 1, dose range 1, at 100 µM (top of the series).
In assay [5] the test system is Rat fibroblasts (CREF). Described as above. The following applies: CREF/GAPDH counter-screens; run 2, dose range 1, at 100 µM (top of the series).
For assay [6], the target named is Tumor necrosis factor receptor superfamily member 10B (Homo sapiens) (UniProt O14763). Put plainly: viability loss of caspase-8 NB7 cells with TRAIL – with/without TRAIL, luminescence panel, confirmation (AID 651596; in the data active = activity above about 50%). The following applies: NB7 neuroblastoma + caspase-8, TRAIL sensitization, NB7 Caspase-8, with TRAIL, mean of runs, at 10 µM, stronger effect = higher value.
Assay in assay [7]: as above
The following applies: NB7 neuroblastoma + caspase-8, without TRAIL, NB7 Caspase-8, without TRAIL, mean of runs, at 10 µM.

The nature of assay [8]: NFkB reporter suppression in cystic fibrosis bronchial cells – cell-based, uHTS hits, panel, cytotoxicity readout, dose response (AID 624344). The following applies: CF bronchial epithelial cells, PAF-induced NFkB reporter inhibition, with PAF, run 1; at 79 µM (top of the series) unless noted.
Assay in assay [9]: as above
The following applies: CF bronchial epithelial cells, PAF-induced NFkB reporter inhibition, with PAF, run 2; at 79 µM (top of the series) unless noted.

Sequence of Tumor necrosis factor receptor superfamily member 10B (Homo sapiens) (O14763 whole entry, looked up): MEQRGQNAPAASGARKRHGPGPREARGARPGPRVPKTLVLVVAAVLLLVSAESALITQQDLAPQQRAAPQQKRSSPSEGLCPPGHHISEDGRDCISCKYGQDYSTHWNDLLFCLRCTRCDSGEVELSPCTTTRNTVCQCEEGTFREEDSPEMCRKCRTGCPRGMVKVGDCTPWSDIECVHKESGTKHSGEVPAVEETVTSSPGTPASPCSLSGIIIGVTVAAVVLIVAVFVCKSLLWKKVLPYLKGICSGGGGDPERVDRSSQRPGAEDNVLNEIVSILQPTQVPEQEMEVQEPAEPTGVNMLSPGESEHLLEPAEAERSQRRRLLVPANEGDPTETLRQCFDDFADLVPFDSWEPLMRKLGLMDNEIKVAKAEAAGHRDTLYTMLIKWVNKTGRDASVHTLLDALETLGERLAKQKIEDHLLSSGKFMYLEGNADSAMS
Sequence of PEG-3 (Q6IN02 whole entry, looked up): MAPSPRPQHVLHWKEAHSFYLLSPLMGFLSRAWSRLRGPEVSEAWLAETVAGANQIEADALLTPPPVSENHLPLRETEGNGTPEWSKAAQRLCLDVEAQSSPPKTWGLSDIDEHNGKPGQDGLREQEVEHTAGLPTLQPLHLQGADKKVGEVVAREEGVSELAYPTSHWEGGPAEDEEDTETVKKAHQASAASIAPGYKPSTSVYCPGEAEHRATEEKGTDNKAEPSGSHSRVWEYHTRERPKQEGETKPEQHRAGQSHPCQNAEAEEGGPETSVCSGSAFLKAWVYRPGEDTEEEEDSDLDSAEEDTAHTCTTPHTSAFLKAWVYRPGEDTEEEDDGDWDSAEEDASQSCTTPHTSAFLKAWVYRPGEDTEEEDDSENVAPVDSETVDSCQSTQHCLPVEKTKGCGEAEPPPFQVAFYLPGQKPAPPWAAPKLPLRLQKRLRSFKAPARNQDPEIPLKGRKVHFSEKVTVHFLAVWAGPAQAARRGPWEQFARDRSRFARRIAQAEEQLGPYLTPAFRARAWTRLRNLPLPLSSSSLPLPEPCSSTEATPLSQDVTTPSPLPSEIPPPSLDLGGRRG

For orientation: inhibition means the relative decrease from the control value, in per cent. Turning to `CCCC(=O)NC(c1ccc(N(C)C)cc1)c1ccc2cccnc2c1O` (stereo unspecified), the inhibition in assay [1] is 29.9% (active); with PEG-3 [2], 24.4%; with PEG-3 [3], 78.2% [run 2, dose range 1, at 50 µM]; with Rat fibroblasts (CREF) [4], 42.3%; in the assay with Rat fibroblasts (CREF) [5], 43.5%.

Consider `COC(=O)c1nn(-c2ccc3c(c2)CCN3C(C)=O)cc1O`, for which the inhibition was 31% (active) in assay [1]; 96.2% in the assay with PEG-3 [2]; 97.9% in the assay with PEG-3 [3]; 99.1% in the assay on Rat fibroblasts (CREF) [4]; 99.2% in the assay with Rat fibroblasts (CREF) [5]. The activity was determined as 86.6% in assay [6] and 85.3% in assay [7].

`COc1ccc(C(=O)CN2C(=O)c3ccccc3S2(=O)=O)cc1`: the inhibition is 25.5% (active) in assay [1]; 99.1% with PEG-3 [2]; 97.6% with PEG-3 [3]; 96.6% with Rat fibroblasts (CREF) [4]; 97.6% with Rat fibroblasts (CREF) [5]. Also, the activity in [6] was found to be 70.2%; in assay [7], 70.8%.

Regarding `Cc1nc2sc(C(N)=O)c(N)c2c(C)c1CC(=O)c1ccccc1`, the inhibition was 31.4% (active) in [1], 101% in assay [8] and 80.3% in [9].

With `CCOC(=O)Nc1ccc2c(c1)N(C(=O)CCN(CC)CC)c1ccccc1S2=O` (stereo unspecified), the inhibition in assay [1] was 29.9% (active); in [8] it was 102%; in assay [9], 107%.

Regarding `O=C(NCCc1ccccc1)c1ccc2c(c1)OCCO2`, the inhibition was 27.8% (active) in assay [1]; 94.6% with PEG-3 [2]; 97.9% with PEG-3 [3]; 99% in the assay with Rat fibroblasts (CREF) [4]; 98.4% in the assay with Rat fibroblasts (CREF) [5]. Besides, the activity in [6] worked out at 89.7%; in [7], 90.2%.

On to `CCC(=O)NC(c1ccc(C)cc1)c1ccc2cccnc2c1O` (stereo unspecified), for which the inhibition is 23.7% (active) in assay [1]; -12.7% with PEG-3 [2]; 50.5% with PEG-3 [3]; 16.7% in the assay on Rat fibroblasts (CREF) [4]; 31.4% in the assay with Rat fibroblasts (CREF) [5].

For `COc1ccccc1C(=O)Nc1nc2ccccc2s1`, the inhibition is 31.7% (active) in assay [1]; 101% in the assay with PEG-3 [2]; 98% with PEG-3 [3]; 100% in the assay with Rat fibroblasts (CREF) [4]; 99.5% in the assay on Rat fibroblasts (CREF) [5].

For the molecule `O=c1c2ccccc2sc2ccc(C#CC3(O)CCCCC3)cc12`, the inhibition was 25.4% (active) in assay [1]; 99.4% with PEG-3 [2]; 98% with PEG-3 [3]; 100% with Rat fibroblasts (CREF) [4]; 100% in the assay on Rat fibroblasts (CREF) [5]. The figures for the activity in assay [6] and in assay [7] were 97.6% and 97.2%, respectively.

With `O=C(Nc1ccc(N2CCOCC2)cc1)c1cnsn1`, the inhibition in [1] is 32.1% (active); with PEG-3 [2] it was 96.4%; with PEG-3 [3], 98.9%; with Rat fibroblasts (CREF) [4], 97.9%; in the assay with Rat fibroblasts (CREF) [5] it was 60.2%. Moreover, the values for the activity in [6] and in assay [7] were 78.7% and 75.9%, respectively.
